10 molecules from ChEMBL document CHEMBL2218924, “A broad activity screen in support of a chemogenomic map for kinase signalling research and drug discovery” (Biochem J, 2013) can be followed below.

For test [1], the target named is T1, Serine/threonine-protein kinase NLK (Homo sapiens) (UniProt Q9UBE8).
T1 sequence (whole entry): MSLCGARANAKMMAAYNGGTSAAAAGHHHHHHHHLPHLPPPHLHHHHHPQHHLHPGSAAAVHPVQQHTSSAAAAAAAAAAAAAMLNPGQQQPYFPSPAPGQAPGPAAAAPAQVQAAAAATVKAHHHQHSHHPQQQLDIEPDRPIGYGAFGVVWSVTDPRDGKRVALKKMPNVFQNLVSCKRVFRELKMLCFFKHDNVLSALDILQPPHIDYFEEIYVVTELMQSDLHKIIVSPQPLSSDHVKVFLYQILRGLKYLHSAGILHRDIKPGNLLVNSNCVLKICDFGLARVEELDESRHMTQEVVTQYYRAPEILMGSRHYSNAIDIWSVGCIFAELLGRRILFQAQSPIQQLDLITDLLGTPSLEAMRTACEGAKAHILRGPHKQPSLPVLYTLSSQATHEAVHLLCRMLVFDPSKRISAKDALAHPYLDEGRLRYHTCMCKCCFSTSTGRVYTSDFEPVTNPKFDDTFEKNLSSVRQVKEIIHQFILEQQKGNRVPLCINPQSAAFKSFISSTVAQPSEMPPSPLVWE
Particulars: at 10 µM.

The target of test [2] is Serine/threonine-protein kinase PAK 2 (Homo sapiens) (UniProt Q13177). The note with it: at 1 µM.
For test [3] the target is unchanged. Particulars: at 10 µM.
Test [4] addresses Serine/threonine-protein kinase PAK 4 (Homo sapiens) (UniProt O96013). Particulars: at 1 µM.
The target is the same in test [5]. The note with it: at 10 µM.
In test [6] the target is Serine/threonine-protein kinase PAK 5 (Homo sapiens) (UniProt Q9P286). The note with it: at 1 µM.
Sequence of Serine/threonine-protein kinase PAK 5 (Homo sapiens) (Q9P286 whole entry, looked up): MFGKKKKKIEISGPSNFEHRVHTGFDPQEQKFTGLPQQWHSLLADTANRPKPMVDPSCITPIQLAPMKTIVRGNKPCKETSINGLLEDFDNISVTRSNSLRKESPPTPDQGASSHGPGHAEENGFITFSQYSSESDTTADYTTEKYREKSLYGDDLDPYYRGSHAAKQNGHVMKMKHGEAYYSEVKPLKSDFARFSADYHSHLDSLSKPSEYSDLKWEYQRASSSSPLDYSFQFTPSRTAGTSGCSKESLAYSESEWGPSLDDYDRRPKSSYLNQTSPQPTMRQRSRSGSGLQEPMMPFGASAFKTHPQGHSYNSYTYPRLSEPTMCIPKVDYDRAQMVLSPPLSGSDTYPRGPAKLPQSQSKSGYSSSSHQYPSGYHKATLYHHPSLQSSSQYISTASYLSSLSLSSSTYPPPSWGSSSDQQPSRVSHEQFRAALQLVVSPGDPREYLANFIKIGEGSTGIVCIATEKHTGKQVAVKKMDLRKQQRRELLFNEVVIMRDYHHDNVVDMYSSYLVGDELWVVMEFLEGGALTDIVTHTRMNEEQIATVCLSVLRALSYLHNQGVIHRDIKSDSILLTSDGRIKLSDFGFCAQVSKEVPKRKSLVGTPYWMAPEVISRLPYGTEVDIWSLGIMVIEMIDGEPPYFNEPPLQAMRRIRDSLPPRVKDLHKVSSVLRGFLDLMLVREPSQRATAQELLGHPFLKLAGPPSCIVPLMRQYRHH
For test [7] the target is unchanged. Particulars: at 10 µM.
Test [8] addresses Serine/threonine-protein kinase PAK 6 (Homo sapiens) (UniProt Q9NQU5). Particulars: at 1 µM.
The target is the same in test [9]. The note with it: at 10 µM.
Test [10] concerns the target PAS domain-containing serine/threonine-protein kinase (Homo sapiens) (UniProt Q96RG2). Particulars: at 10 µM.
For test [11], the target named is Activated CDC42 kinase 1 (Homo sapiens) (UniProt Q07912). Particulars: at 1 µM.
Sequence of Activated CDC42 kinase 1 (Homo sapiens) (Q07912 whole entry, looked up): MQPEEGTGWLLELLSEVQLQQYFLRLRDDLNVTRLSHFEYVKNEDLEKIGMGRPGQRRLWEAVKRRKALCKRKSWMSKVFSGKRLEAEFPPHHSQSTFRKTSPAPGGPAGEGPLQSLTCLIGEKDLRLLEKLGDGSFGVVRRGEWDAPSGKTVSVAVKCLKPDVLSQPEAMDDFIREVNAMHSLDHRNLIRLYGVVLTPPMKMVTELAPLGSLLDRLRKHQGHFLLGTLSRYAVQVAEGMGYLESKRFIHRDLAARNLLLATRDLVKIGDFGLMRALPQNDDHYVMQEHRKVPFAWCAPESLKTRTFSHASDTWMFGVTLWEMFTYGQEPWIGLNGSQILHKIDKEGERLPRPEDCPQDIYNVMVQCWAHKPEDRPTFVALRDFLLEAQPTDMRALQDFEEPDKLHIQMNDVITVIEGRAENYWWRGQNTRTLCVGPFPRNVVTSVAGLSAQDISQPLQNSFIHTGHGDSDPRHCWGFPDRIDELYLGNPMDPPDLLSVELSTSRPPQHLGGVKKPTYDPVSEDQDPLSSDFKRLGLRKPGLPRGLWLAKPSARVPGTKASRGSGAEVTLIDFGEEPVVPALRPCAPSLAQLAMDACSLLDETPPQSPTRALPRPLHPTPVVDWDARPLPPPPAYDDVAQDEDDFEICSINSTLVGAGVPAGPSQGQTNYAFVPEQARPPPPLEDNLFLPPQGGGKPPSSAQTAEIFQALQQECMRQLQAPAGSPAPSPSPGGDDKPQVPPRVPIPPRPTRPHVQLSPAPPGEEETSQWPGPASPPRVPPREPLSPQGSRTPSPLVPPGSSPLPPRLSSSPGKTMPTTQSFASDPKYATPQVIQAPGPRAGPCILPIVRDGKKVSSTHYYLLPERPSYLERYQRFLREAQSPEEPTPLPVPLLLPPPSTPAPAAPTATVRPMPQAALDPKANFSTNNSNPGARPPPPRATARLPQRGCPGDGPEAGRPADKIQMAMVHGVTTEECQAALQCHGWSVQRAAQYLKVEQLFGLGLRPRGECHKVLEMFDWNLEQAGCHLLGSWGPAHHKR
The target is the same in test [12]. The note with it: at 10 µM.
Test [13] has as its target ALK tyrosine kinase receptor (Homo sapiens) (UniProt Q9UM73). Particulars: at 1 µM.
Test [14] addresses Ribosomal protein S6 kinase beta-1 (Homo sapiens) (UniProt P23443). The note with it: at 1 µM.
Test [15] has the same target. Particulars: at 10 µM.
The target in test [16] is Serine/threonine-protein kinase Nek6 (Homo sapiens) (UniProt Q9HC98). Particulars: at 10 µM.
Sequence of Serine/threonine-protein kinase Nek6 (Homo sapiens) (Q9HC98 whole entry): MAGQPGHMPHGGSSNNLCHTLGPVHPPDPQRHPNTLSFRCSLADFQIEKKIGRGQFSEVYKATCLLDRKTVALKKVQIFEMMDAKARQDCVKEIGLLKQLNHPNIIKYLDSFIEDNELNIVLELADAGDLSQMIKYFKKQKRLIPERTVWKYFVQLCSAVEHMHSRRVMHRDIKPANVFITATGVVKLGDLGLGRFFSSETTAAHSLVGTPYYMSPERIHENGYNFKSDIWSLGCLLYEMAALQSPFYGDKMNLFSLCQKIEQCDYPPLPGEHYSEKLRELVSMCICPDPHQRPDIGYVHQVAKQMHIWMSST
Test [17] addresses Serine/threonine-protein kinase Nek7 (Homo sapiens) (UniProt Q8TDX7). Particulars: at 1 µM.
Test [18] has the same target. The note with it: at 10 µM.
Test [19] has as its target Serine/threonine-protein kinase Nek6 (Homo sapiens) (UniProt Q9HC98). The note with it: at 1 µM.
The target in test [20] is T1, Serine/threonine-protein kinase NLK (Homo sapiens). The note with it: at 1 µM.

Sequence of Serine/threonine-protein kinase PAK 6 (Homo sapiens) (Q9NQU5 whole entry, looked up): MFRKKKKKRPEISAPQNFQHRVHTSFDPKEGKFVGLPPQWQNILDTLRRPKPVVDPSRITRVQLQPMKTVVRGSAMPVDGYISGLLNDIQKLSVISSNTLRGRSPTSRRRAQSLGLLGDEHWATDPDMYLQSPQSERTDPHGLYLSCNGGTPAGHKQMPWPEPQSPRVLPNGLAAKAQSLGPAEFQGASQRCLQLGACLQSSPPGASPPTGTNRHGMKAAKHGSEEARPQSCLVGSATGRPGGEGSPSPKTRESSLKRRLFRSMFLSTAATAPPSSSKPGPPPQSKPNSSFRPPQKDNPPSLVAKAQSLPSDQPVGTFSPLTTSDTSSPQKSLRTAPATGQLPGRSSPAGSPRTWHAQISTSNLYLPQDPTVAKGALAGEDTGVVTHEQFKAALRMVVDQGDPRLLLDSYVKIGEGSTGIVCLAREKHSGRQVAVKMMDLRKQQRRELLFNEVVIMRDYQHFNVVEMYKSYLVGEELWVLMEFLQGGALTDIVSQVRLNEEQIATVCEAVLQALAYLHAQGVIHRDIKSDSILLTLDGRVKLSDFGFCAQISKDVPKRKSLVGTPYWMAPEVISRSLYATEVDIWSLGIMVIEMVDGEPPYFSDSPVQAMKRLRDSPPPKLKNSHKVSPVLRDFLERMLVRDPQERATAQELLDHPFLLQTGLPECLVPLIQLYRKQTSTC
Sequence of PAS domain-containing serine/threonine-protein kinase (Homo sapiens) (Q96RG2 whole entry, the tested form may be a part): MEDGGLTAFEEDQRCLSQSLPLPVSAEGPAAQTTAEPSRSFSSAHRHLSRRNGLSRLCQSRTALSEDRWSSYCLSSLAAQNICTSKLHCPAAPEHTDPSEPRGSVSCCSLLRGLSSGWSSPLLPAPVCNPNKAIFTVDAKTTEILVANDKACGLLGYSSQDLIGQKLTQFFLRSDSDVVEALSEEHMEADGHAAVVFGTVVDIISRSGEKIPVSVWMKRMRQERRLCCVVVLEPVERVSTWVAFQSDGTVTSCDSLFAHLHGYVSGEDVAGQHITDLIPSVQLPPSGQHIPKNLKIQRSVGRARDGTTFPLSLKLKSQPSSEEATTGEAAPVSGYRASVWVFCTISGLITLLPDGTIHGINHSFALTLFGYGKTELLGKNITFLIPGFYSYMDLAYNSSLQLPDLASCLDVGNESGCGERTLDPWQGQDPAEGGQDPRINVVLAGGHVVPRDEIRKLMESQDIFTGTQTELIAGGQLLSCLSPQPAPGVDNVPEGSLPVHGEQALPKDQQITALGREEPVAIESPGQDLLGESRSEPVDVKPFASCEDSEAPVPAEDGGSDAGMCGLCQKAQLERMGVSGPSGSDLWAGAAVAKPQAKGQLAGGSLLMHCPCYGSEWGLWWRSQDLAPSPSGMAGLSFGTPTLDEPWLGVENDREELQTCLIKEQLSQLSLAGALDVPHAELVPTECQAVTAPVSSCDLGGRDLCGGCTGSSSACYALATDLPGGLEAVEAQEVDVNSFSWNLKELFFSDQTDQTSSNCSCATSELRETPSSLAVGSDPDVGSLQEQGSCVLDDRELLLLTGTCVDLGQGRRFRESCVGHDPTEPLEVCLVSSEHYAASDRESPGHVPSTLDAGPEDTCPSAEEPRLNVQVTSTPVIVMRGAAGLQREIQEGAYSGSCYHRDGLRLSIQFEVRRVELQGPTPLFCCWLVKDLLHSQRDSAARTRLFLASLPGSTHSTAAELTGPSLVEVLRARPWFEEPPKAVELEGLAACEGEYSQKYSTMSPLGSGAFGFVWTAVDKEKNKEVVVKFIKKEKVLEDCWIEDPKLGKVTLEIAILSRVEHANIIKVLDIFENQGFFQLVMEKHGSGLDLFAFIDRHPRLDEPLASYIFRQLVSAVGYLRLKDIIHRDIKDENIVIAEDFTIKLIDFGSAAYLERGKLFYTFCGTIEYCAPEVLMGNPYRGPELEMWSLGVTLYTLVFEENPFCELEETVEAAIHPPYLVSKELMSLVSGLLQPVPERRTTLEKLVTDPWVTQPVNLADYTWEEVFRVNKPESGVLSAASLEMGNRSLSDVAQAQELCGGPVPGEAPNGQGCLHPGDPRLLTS
Sequence of Serine/threonine-protein kinase PAK 4 (Homo sapiens) (O96013 whole entry, looked up): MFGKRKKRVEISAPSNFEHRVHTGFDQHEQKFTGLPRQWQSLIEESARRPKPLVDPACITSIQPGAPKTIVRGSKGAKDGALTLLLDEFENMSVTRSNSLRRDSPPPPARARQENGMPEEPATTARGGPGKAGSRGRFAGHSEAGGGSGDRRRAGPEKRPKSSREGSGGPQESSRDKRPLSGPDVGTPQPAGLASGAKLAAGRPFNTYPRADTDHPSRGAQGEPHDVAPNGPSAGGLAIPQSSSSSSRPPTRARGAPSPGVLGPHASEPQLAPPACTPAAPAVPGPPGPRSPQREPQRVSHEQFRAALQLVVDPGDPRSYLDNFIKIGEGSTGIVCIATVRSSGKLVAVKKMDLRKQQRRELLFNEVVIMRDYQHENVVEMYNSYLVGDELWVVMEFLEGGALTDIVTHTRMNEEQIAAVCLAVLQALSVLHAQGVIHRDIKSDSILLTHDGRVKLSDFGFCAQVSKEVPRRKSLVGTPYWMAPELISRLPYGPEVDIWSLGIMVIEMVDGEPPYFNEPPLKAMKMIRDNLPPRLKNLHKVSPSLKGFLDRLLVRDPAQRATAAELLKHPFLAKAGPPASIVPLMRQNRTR
Sequence of Serine/threonine-protein kinase Nek7 (Homo sapiens) (Q8TDX7 whole entry, looked up): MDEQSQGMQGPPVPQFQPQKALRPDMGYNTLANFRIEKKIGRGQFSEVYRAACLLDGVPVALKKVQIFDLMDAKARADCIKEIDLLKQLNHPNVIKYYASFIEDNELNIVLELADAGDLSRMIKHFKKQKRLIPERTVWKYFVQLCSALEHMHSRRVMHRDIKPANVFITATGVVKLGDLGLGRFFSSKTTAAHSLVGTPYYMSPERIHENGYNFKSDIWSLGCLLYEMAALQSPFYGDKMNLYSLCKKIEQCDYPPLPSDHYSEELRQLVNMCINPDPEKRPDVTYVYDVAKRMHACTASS

In the case of `N#CCCc1ccc2c(c1)-c1[nH]c3ccc([N+](=O)[O-])cc3c1CC(=O)N2`, the residual activity in [1] was 64%; in test [2], 62%; in test [3] it was 37%; in [4] it was 13%; in test [5], 4%; in test [6] it was 16%. Also, the residual activity in test [7] was found to be 7%; in test [8], 55%; in test [9] it was 16%; in test [10], 52%; in [11], 32%; in test [12] it was 13%. The residual activity in [13] was found to be 73%.

On to `CCN(CC)C(=O)c1ccc(Nc2nc(OCC3CCCCC3)c3nc[nH]c3n2)cc1`, for which the residual activity in test [14] is 58%; in test [15], 17%; in [16], 95%; in test [17], 98% (inactive); in test [18] it was 82% (inactive); in test [4], 18%. Further, the residual activity in [5] was 2%; in test [6] it was 43%; in [7], 3%; in test [8], 58%; in [9], 23%; in test [11] it was 5%. For the same molecule, the residual activity was 1% in test [12] and 65% in test [13].

In the case of `Nc1n[nH]c2nnc(-c3c(-c4ccccc4)nn4ccccc34)cc12`, the residual activity in test [14] is 112%; in [15] it was 100%; in test [19], 107% (inactive); in [16], 98%; in test [17], 106% (inactive); in [18], 106% (inactive). Further, the residual activity is 74% in [1]; 98% in test [2]; 87% in test [3]; 94% in test [4]; 90% in test [5]; 112% in test [6]. Also, the residual activity is 90% in test [7]; 93% in [8]; 99% in [9]; 114% in test [10]; 61% in test [11]; 29% in test [12]. The residual activity in test [13] is 77%.

Regarding `Cc1cncc2cccc(S(=O)(=O)N3CCCN(C(=O)CN)C[C@H]3C)c12`, the residual activity in test [19] is 88% (inactive); in [17], 88% (inactive); in test [18], 98% (inactive); in [20], 90%; in test [1] it was 86%; in test [3] it was 82%. Moreover, the residual activity in test [4] is 90%; in [5] it was 85%; in [6], 86%; in [7], 95%; in test [8], 88%; in test [9], 86%. The residual activity in test [10] came out at 64%; in [11] it was 69%; in test [12] it was 21%; in test [13], 76%.

For `CN(C)CCCn1cc(C2=C(c3c[nH]c4ccccc34)C(=O)NC2=O)c2ccccc21`, the residual activity in test [14] is 11%; in test [15], 2%; in [16] it was 113%; in [17], 117% (inactive); in test [18], 121% (inactive); in test [20], 127%. Also, the residual activity was found to be 88% in [1]; 115% in test [2]; 102% in test [4]; 75% in test [5]; 88% in test [6]; 77% in test [7]. The residual activity in test [9] turned out to be 78%; in test [10], 18%; in test [11], 112%; in test [12], 45%.

In the case of `Cc1nc(-c2ccccc2)c(-c2ccncc2)o1`, the residual activity is 83% in test [14]; 56% in test [15]; 105% (inactive) in [19]; 107% (inactive) in test [17]; 106% (inactive) in [18]; 103% in [20]. Besides, the residual activity is 48% in [1]; 102% in [2]; 101% in [3]; 100% in test [4]; 104% in test [5]; 106% in [6]. Also, the residual activity in test [7] was found to be 95%; in test [8], 109%; in [9], 90%; in test [10] it was 91%; in test [11] it was 74%; in [12], 64%. Also, the residual activity in test [13] stood at 100%.

Consider `O=C(Nc1cccc(Nc2cc(Nc3cccc(C(F)(F)F)c3)ncn2)c1)C1CC1`, for which the residual activity in test [14] was 92%; in test [15], 110%; in test [19] it was 99% (inactive); in [16], 126%; in test [17], 95% (inactive); in [18], 93% (inactive). Moreover, the residual activity worked out at 63% in [20]; 27% in [1]; 116% in test [2]; 83% in [3]; 94% in test [4]; 79% in [5]. Also, the residual activity turned out to be 100% in test [6]; 98% in test [7]; 104% in test [8]; 90% in test [9]; 64% in test [10]; 79% in [11]. In addition, the figures for the residual activity in test [12] and in test [13] were 26% and 88%, respectively.

Take `Cc1ccc(S(=O)(=O)/C=C/C#N)cc1`: the residual activity is 133% in test [14]; 102% in test [15]; 99% (inactive) in test [19]; 108% in test [16]; 114% (inactive) in [17]; 87% (inactive) in test [18]. Also, the residual activity in test [20] was 101%; in [1], 92%; in [2] it was 107%; in test [3], 98%; in test [4], 99%; in test [5], 95%. The residual activity in [6] is 106%; in test [7], 106%; in test [8], 95%; in [9], 84%; in test [10], 86%; in test [11], 81%. In addition, the residual activity in test [12] came to 75%; in [13], 99%.

Consider `N#CC(C#N)=C(N)/C(C#N)=C/c1ccc(O)cc1`, for which the residual activity in test [14] was determined as 66%; in [15] it was 77%; in test [2], 88%; in test [3] it was 97%; in test [4] it was 98%; in test [5], 91%. In addition, the residual activity in test [8] stood at 100%; in test [9], 87%; in [10], 65%; in [11], 84%; in test [12], 70%; in test [13], 88%.

For the molecule `c1ccc(-c2n[nH]cc2-c2ccnc3ccccc23)nc1`, the residual activity turned out to be 72% in test [14]; 58% in test [15]; 72% in test [20]; 27% in [1]; 107% in [2]; 88% in [3]. Also, the residual activity in [4] was 98%; in [5] it was 90%; in test [6], 92%; in test [7], 104%; in [10], 82%; in test [11] it was 77%. Also, the residual activity was 50% in test [12] and 85% in test [13].
